Compounds without any hit were thinned out: in the full panel of roughly 83,000, 20% have a hit.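 Results are percent growth after 48 hours of single-concentration exposure. 100 means growth as in untreated cells, lower positive values show inhibition; negative values down to -100 show cell death.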 Calls of active or inactive are those of the source. Rule for the calls: active = growth percent below 10; inactive = the rest.

This test deals with MDA-MB-468 breast. Nature of the test: NCI-60 one-dose screen, 48 h (100 = growth as untreated, 0 = no growth, -100 = all killed). The settings on record: 10 µM unless noted.
In the case of `CC1=C/C(=C(\c2cc(C)c(O)c(C(=O)O)c2)c2c(Cl)cccc2Cl)C=C(C(=O)O)C1=O`, the growth was 104% (inactive).

Turning to `O=C(CN1C(=O)S/C(=C\C(Cl)=C\c2ccccc2)C1=O)NCCCn1ccnc1`, the growth is -28.2% (active).

As for `CCOC(=O)[C@@H](C)C[C@H](Cc1ccccc1)NC(=O)c1csc([C@@H](C[C@H](C(C)C)N(C)C(=O)[C@@H](NC(=O)[C@H]2C[C@H](O[Si](C)(C)C(C)(C)C)CCN2C)C(C)C)OC(C)=O)n1`, the growth was 3.46% [9.25 µM] (active).

In the case of `C[N+](C)(C)c1ncnc2nc[nH]c12`, the growth was 90.3% (inactive).

Regarding `Cc1c(Cl)cccc1NC(=O)CN1CCOCC1`, the growth is 107% (inactive).

With `CCCCCNCCCCCNc1cc(OC)cc2cccnc12`, the growth is 45.3% (inactive).

In the case of `Cc1cc2nc3c4cc(Cl)ccc4n(CC(=S)NCCN(C)C)c3nc2cc1C`, the growth is -89.3% (active).

As for `O=[N+]([O-])c1cc(/C=N/Nc2nc(N/N=C/c3ccc(Cl)c([N+](=O)[O-])c3)nc(N3CCCCC3)n2)ccc1Cl`, the growth is 68.8% (inactive).

In the case of `CCCCOP(=O)(OCCCC)C(C(=O)OCC)C(CC(=O)OCC)C(=O)OCC` (stereo not given), the growth is 124% (inactive).

On to `COc1ccccc1Nc1nc(-c2cc3cccc(C(F)(F)F)c3oc2=O)cs1`, for which the growth was -2.43% (active).

For `O=C(CNc1nc(-c2cccc([N+](=O)[O-])c2)cs1)Nc1cccc([N+](=O)[O-])c1`, the growth is 14.3% (inactive).

`CCC(C)/C(=C\C#N)NCCCN/C(=C/C#N)C(C)CC` (stereo not given): the growth is 108% (inactive).

`COc1ccc(-c2[nH]nc(N)c2-c2cc(OC)c(OC)c(OC)c2)cc1`: the growth is 34% (inactive).

Turning to `CC1C(=O)c2ccccc2CC1C(=O)O` (stereo not given), the growth was 118% (inactive).

Consider `C[C@@H](Oc1cc(-c2cnn(C3CC4(CNC4)C3)c2)cnc1N)c1c(Cl)ccc(F)c1Cl`, for which the growth is 20.5% (inactive).

For the compound `CCOC(=O)c1c2c(cn1Cc1ccccc1)-c1oncc1CC2`, the growth was 105% (inactive).

Take `Fc1cccc(-c2ccc3c(c2)C2(CCNCC2)CN3)c1`: the growth was 116% (inactive).

`O=Cc1c[nH]c2ccc(NC(=O)OCc3ccccc3)cc12`: the growth is 109% (inactive).

For the compound `CCCCCCCCNC(C)C(O)c1ccc(SC(C)C)cc1` (stereo not given), the growth is 17.6% (inactive).

Turning to `O=C1CSC(c2c(Cl)cccc2Cl)N1c1nc(Cl)cc(=O)[nH]1` (stereo not given), the growth was 117% (inactive).

For `NC(=O)C12C(=O)NC(=O)C1(C(=O)O)C21CCCC1` (stereo not given), the growth was 112% (inactive).

Turning to `Cc1cccc(N=Nc2cccc(C)c2)c1`, the growth is 108% (inactive).

On to `O=C1/C(=C/C2=Cc3ccccc3OC2)SC(=S)N1c1ccc(F)cc1`, for which the growth was 112% (inactive).

Turning to `CCOP(=O)(OCC)/C(=C\N1C(=O)CC(=O)NC1=S)C(=O)OC`, the growth is 107% (inactive).

In the case of `N#Cc1nc(C#N)c(Sc2ccccc2)c(Sc2ccccc2)c1Sc1ccccc1`, the growth was -73.9% (active).

Consider `COc1ccc(NCc2cn(-c3ccc(C(=O)O)cc3)nc2-c2cc(C(F)(F)F)cc(C(F)(F)F)c2)cc1`, for which the growth was 112% (inactive).

In the case of `Nc1nc(-c2cccc([N+](=O)[O-])c2)c(N=Nc2ccccc2[N+](=O)[O-])s1`, the growth was 74.8% (inactive).

Regarding `Cc1c(C(=O)NC(Cc2ccccc2)C(O)C(=O)NCc2ccc(F)cc2)[nH]c2ccccc2c1=O` (stereo not given), the growth was 99.4% (inactive).

`OC(CNc1ccnc2cc(Cl)ccc12)CNc1ccnc2cc(Cl)ccc12`: the growth was -67.9% (active).

With `COc1cccc(-c2ccc3c(c2)C2CCN(Cc4ccccc4)C3C2)c1` (stereo not given), the growth is 67.9% (inactive).

As to `C=CCN1C(=O)/C(=C\c2ccc3c(c2)CCC3)SC1=S`, the growth was 116% (inactive).

In the case of `COc1cc(N2C(=O)[C@H](c3ccccc3)C2c2ccc(SC)cc2)cc(OC)c1OC` (stereo not given in full), the growth was -9.99% (active).

For `O=C1Nc2ccc(Br)cc2/C1=N/c1n[nH]c(=S)s1`, the growth was 103% (inactive).

Take `CC(C)n1c2ccc(Br)cc2c2c3c(c4c5ccccc5ccc4c21)C(=O)NC3=O`: the growth is 93.5% (inactive).

Turning to `Cc1ccc2c(n1)C(=O)C(Oc1ccc(Br)cc1)=CC2=O`, the growth was 91.3% (inactive).

Regarding `Nc1c(C(=O)Nc2ccccc2)sc2nc3c(cc12)CN(C(=O)OCc1ccccc1)CC3`, the growth was 63.8% (inactive).

As for `COc1ncc(-c2ccc3ncnc(Nc4cccc(Cl)c4)c3c2)cc1NS(=O)(=O)C1CC1`, the growth was -43.9% (active).

Consider `S=C(c1ccccc1)N1CCN(c2cccc(Cl)c2)CC1`, for which the growth was 105% (inactive).

`c1ccc(Oc2c3ccccc3nc3ccccc23)cc1`: the growth was -4.55% (active).

As to `Cc1c(Cl)cccc1NC(=O)c1sc2nc3c(cc2c1N)C(=O)CCC3`, the growth was 48.6% (inactive).

(Values after PubChem BioAssay (NCI).)
